Laboratory results published in PubChem BioAssay (NCI).
This is part of a sample that, as a whole, favours compounds with a hit. Of some 79,000 tested, about 15% had one in any assay. Activity calls are given as the source filed them. No stated cut-off is given here; in the data, active means growth inhibition above about 70%; inactive means the rest. Where a SMILES comes first, the peptide text is derived from it. [ ]: non-standard residue; d: D form. ξ: configuration not given here. ξF = NC(Cc1ccccc1)C(=O)O

Columns and labels:
[1] = NCI Yeast Anticancer Drug Screen. Data for the rad50 strain (AID 155);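 further: 0% = growth of vehicle-only cultures of the same strain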; details: S. cerevisiae rad50 strain growth inhibition; at 50.0 µM; active compounds read high
Procedure, shortened: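 Readout: growth inhibition relative to vehicle-treated cultures. Compound exposure was carried out in a genetically defined yeast strain deficient in DNA damage repair.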

[2] = NCI Yeast Anticancer Drug Screen. Data for the mec2-1 strain (AID 157); details: S. cerevisiae mec2-1 strain, at 50.0 µM, active compounds read high
Procedure, shortened: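 Growth inhibition is read against vehicle-treated controls after compound exposure of the mec2-1 yeast strain, which is defective in DNA damage repair or cell cycle control.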

[3] = NCI Yeast Anticancer Drug Screen. Data for the sgs1 mgt1 strain (AID 161);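 further: 0% = growth of cultures given vehicle only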; details: S. cerevisiae sgs1 mgt1 strain, at 50.0 µM, active compounds read high
Procedure, shortened: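 Compounds are added to genetically altered yeast, and growth is compared with cultures given vehicle alone to give percent inhibition.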

[4] = NCI Yeast Anticancer Drug Screen. Data for the cln2 rad14 strain (AID 165);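 further: 0% = growth equal to vehicle treated cultures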; details: S. cerevisiae cln2 rad14 strain, at 50.0 µM, active compounds read high
Procedure, shortened: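 Growth inhibition, relative to vehicle-treated controls, is the read-out. The test organism is a yeast strain with defined genetic alterations, cln2 rad14.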

[5] = NCI Yeast Anticancer Drug Screen. Data for the bub3 strain (AID 167); details: S. cerevisiae bub3 mutant strain, at 50.0 µM, active compounds read high
Procedure, shortened: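 Readout: yeast growth inhibition, expressed relative to vehicle-only wells. The test organism is a mutant strain from a panel with lesions in DNA repair or checkpoint genes.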

[6] = NCI Yeast Anticancer Drug Screen. Data for the mlh1 rad18 strain (AID 175); details: S. cerevisiae mlh1 rad18 strain growth inhibition; at 50.0 µM; active compounds read high
Procedure, shortened: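 Cells of a genetically altered yeast strain, deficient in DNA damage repair, were treated with compound. Their growth was then compared with that of vehicle-treated cultures to give inhibition.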

Measured: growth inhibition

CC(=O)O[C@H]1C[C@H]2[C@@H](OC(C)=O)/C=C3\C[C@](C)(C(=O)[C@H](O)C(=C1C)C2(C)C)[C@@H](O)C[C@@H]3OC(=O)[C@H](O)[C@H](c1ccccc1)N(C)C
inactive: [1] 7.3% | [2] -0.45% | [3] -8.6% | [4] -10.3% | [5] -1.4% | [6] 2.4%

O=C1OC(=O)c2ccccc21
inactive: [1] 5.25% | [2] -15.2% | [3] -11.4% | [4] -24.8% | [5] -2.2% | [6] 0.05%

Cc1cc(C)c2c(c1)CC(C)(C)C(=O)OC2=O
inactive: [1] -16.2% | [2] -23.9% | [3] -9.65% | [4] 2.4% | [5] -10.3% | [6] -11.2%

O=C(NCCNC(=O)c1cccc([N+](=O)[O-])c1O)c1cccc([N+](=O)[O-])c1O
inactive: [1] 19.6% | [2] 6.8% | [3] -2.85% | [4] -9% | [5] -3.2% | [6] 11.8%

O=CC1N=C(Cc2ccccc2)OC1=O (stereo unspecified)
inactive: [1] 25.6% | [2] 10% | [3] -6.2% | [4] -4.55% | [5] -7.35% | [6] 8.2%

Cc1cc2c(CC(=O)O)[nH]nc2c(C(=O)O)c1C
inactive: [1] 1.4% | [2] -10.4% | [3] -13.2% | [4] 4.8% | [5] 8.25% | [6] -0.55%

CC1(c2ccccc2)CCCCC1OC(N)=O (stereo unspecified)
inactive: [1] 4.3% | [2] -21.9% | [3] -13.9% | [4] 27.5% | [5] 7.2% | [6] -5.15%

COc1ccc(C2=Nn3c(nc4sc(-c5ccccc5)cc4c3=O)SC2)cc1
inactive: [1] -16.9% | [2] -9.15% | [3] -25.6% | [4] 3.55% | [5] -8.05% | [6] -16%

O=C1c2ccccc2S(=O)N1OCc1ccccc1 (stereo unspecified)
inactive: [1] -0.85% | [2] 0.75% | [3] 15.4% | [4] -16.6% | [5] 0.95% | [6] 9.6%

O=C(O)/C(=C\c1ccccc1Cl)S(=O)(=O)c1ccccc1
inactive: [1] -25.5% | [2] -6.45% | [3] -12.6% | [4] -0.35% | [5] -16% | [6] 15.1%

NC1=NN(O)C2=CC(Br)C=CC2=N1 (stereo unspecified)
inactive: [1] 10.3% | [2] -7.4% | [3] 11.6% | [4] 7.55% | [5] 43.1% | [6] 22.4%

c1ccc(CSC2(SCc3ccccc3)CCCC2)cc1
inactive: [1] -7.3% | [2] -19.3% | [3] -22.6% | [4] 11.8% | [5] -1.1% | [6] -4.45%

NC(Cc1ccccc1)C(=O)NCC(=O)O (stereo unspecified) (H-[ξF]-Gly-OH)
inactive: [1] -7.45% | [2] 8.65% | [3] -6.35% | [4] -26.4% | [5] -11.7% | [6] -12.3%

COc1ccc(OC)c(NC(=O)C(=O)C(C(=O)c2ccccc2F)C2OC(=O)c3ccccc32)c1 (stereo unspecified)
inactive: [1] -15.6% | [2] -20.2% | [3] -27.9% | [4] -15.8% | [5] -60.2% | [6] -41.2%

COC1OC(C(C)Br)C2OC(C)(C)OC12 (stereo unspecified)
inactive: [1] 7.1% | [2] 21.4% | [3] 3.5% | [4] -6.2% | [5] 9.85% | [6] 27.4%

O=CN1CCN(c2ccc3ccc(=O)[nH]c3n2)CC1
inactive: [1] -4.45% | [2] -24.2% | [3] 19.5% | [4] 9% | [5] -5.05% | [6] -14.2%

O=C(O)CCS.[Cu+2]
inactive: [1] -11.8% | [2] -25.3% | [3] -9.05% | [4] -10.7% | [5] -29.9% | [6] -14.8%

COc1ccc(-c2cc(=O)c3c(O)cc(O)cc3o2)c(OC)c1OC
inactive: [1] -22.2% | [2] -17.7% | [3] -21.1% | [4] 6.95% | [5] -26.6% | [6] 4.05%

CCCCC(CC)COC(=O)COc1ccc(C(C)c2ccc(OCC(=O)OCC(CC)CCCC)cc2)cc1 (stereo unspecified)
inactive: [1] -6.6% | [2] 10.5% | [3] 7.9% | [4] -3.55% | [5] 3.2% | [6] -38.2%

NNCCc1n[nH]c(=O)n1N
inactive: [1] -3.5% | [2] -18.4% | [3] 9.55% | [4] 2.55% | [5] 5.1% | [6] -8.15%

O=C1C(NS(=O)(=O)c2ccccc2)=C(n2cnc3ccccc32)C(=O)c2ccccc21
inactive: [1] 0.75% | [2] 4.4% | [3] 12.1% | [4] -1.95% | [5] 1.65% | [6] -58.8%

NC(=O)Nc1ccc(Cc2ccc(NC(N)=O)cc2)cc1
inactive: [1] -15.4% | [2] -26.8% | [3] 10.7% | [4] 10.8% | [5] 12.9% | [6] 12.3%

C=C(CC/C=C\CO)[Si](C)(C)C
inactive: [1] -10.5% | [2] -20.1% | [3] 1.05% | [4] 7.35% | [5] 9.95% | [6] -9.5%

O=C(Nc1ccccc1)/C(N=Nc1ccccc1)=N\Nc1ccccc1
inactive: [1] -12.6% | [2] -16.1% | [3] -10.4% | [4] -28.4% | [5] 6.6% | [6] 19.8%

O=C1NC(O)c2cccc([N+](=O)[O-])c2O1 (stereo unspecified)
inactive: [1] 19.4% | [2] 9.1% | [3] 15% | [4] 65.5% | [5] -14.8% | [6] 30.8%

CN(C)Cc1c(CC(O)(c2ccccc2)c2ccccc2)ccc2ccccc12
inactive: [1] 10.8% | [2] -4.75% | [3] -12.2% | [4] -0.55% | [5] -1.2% | [6] 5.6%

COc1cc2c(oc(=O)c3c4occc4cc(OC)c23)c2cccc(OCc3ccccc3)c12
inactive: [1] 2% | [2] 14.9% | [3] -11.8% | [4] 8.35% | [5] -20.9% | [6] 3.85%

CCOC(=O)C1C(c2ccc(Cl)cc2Cl)NC(c2ccc(C)cc2)C(C(=O)OC)S1(=O)=O (stereo unspecified)
inactive: [1] 13% | [2] -9.8% | [3] -8.85% | [4] 27.3% | [5] -5.1% | [6] 27.1%

CCOC(=O)C(C)C(=O)C(C)C (stereo unspecified)
inactive: [1] -1.65% | [2] 0.5% | [3] 0.75% | [4] -11.8% | [5] 13.7% | [6] -9.35%

O=C(O)CCCc1ccc(N(CCO)CCO)cc1
inactive: [1] 5.3% | [2] 2.55% | [3] -3.1% | [4] 18% | [5] 8.05% | [6] 19%

CC1(C)CNCC2(C)OCCCOC3(C)CNCC(C)(C)NC(=O)C(C)(CNCC(C)(C)NC3=O)OCCCOC(C)(CNCC(C)(C)NC2=O)C(=O)N1
inactive: [1] -22.6% | [2] -21.1% | [3] -24.4% | [4] 16.1% | [5] -3.05% | [6] -21.7%

CCCCCCCCCCCC(=O)Nc1cc(Cl)c(OC)cc1OC
inactive: [1] -17.4% | [2] 6.75% | [3] 13.9% | [4] -32.8% | [5] 7.1% | [6] 48.4%

CN(C)C(=S)SCC(=O)c1ccccc1
inactive: [1] -23.1% | [2] -27.6% | [3] -16.6% | [4] -20.2% | [5] -9.7% | [6] -10.6%

Cc1nc(N)[nH]c(=O)c1CCCN=Cc1ccccc1
inactive: [1] 8.5% | [2] 56.5% | [3] 2.8% | [4] 18.5% | [6] 51.1%
active: [5] 92.2%

Nc1nc(=O)n(C2CC(O)C(CO)O2)cc1I (stereo unspecified)
inactive: [1] -43.3% | [2] 1% | [3] 7.55% | [4] -17.2% | [5] -0.8% | [6] 11.2%

O=C(Oc1ccc(-c2ccccc2)cc1)c1cccc([N+](=O)[O-])c1
inactive: [1] -10.1% | [2] -4.5% | [3] 7.1% | [4] -11.4% | [5] 27.5% | [6] 0.2%

CNc1ncnc2c1ncn2C
inactive: [1] 20.8% | [2] 24.5% | [3] -7.1% | [4] -17.1% | [5] 1.6% | [6] -2.1%

NC(N)=NC(N)=Nc1cccc(S(=O)(=O)c2cccc(N=C(N)N=C(N)N)c2)c1
inactive: [1] 8.1% | [2] -0.55% | [3] -0.1% | [4] 12.8% | [5] -3.95% | [6] 13.2%

CC(C)(C)c1onc2c1C(=O)c1ccccc1-2
inactive: [1] -3.7% | [2] -2.55% | [3] 1.35% | [4] -5.9% | [5] 25.9% | [6] -2.75%

Cc1nc2c(Cl)cc(Cl)cc2c(Cl)c1CCCl
inactive: [1] 29.9% | [2] 30.2% | [3] 49.5% | [4] 18.9% | [5] 39.6% | [6] 45.6%

CCCCCCC[CH2][Sn]1([CH2]CCCCCCC)[O]C(=O)c2cccnc2[O]1
inactive: [1] 27.4% | [2] 7.3% | [3] 13.2% | [4] 10.3% | [5] 17.2% | [6] 19.8%
